“And” between values parts separate entries of the source, which are not always exact repeats. Identical values can stand only once. This is part of a sample that, as a whole, favours compounds with a hit. Of some 83,000 tested, about 20% had one in any assay.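 Cells were grown in 96-well plates and exposed to the test compound at a single concentration for 48 hours; results are reported as percent growth, with values below 10 considered active.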 The source made the active and inactive calls.
These compounds were tested on TK-10 renal (assay: NCI-60 one-dose screen, 48 h (100 = growth as untreated, 0 = no growth, -100 = all killed)). Settings: 10 µM unless noted.

**Q.** For `O=C(CCc1ccc(O)c(O)c1)c1ccc(O)c(O)c1O`, which growth is on record?
**A.** 74.7% [100 µM] (inactive) and -88% [100 µM] (active)

**Q.** How did the growth turn out when `COC(=O)C(=O)C(C(=O)C(=O)Nc1ccc(Cl)c(Cl)c1)c1nc2ccc(C(=O)c3ccccc3)cc2[nH]c1=O` (centres undefined) was run?
**A.** 89.4% [100 µM] (inactive) and 14.4% [100 µM] (inactive)

**Q.** Which growth does the source give for `C[C@@H]1CC[C@H]2C(C)(C)[C@H]3C[C@@]12CC[C@@]3(C)O` here?
**A.** 87.1% [100 µM] (inactive) and 15.8% [100 µM] (inactive)

**Q.** How did the growth turn out when `N#CC1(C#N)C2CCCCC23OC(=N)C1(C#N)C(c1ccccc1)O3` (centres undefined) was run?
**A.** -29% [100 µM] (active)

**Q.** With `C=C1CC2(C)CCC(OC(=O)C3(C)OC3C)C(C)(OC(C)=O)C2CC1=C(C)C` (centres undefined) as the compound, how does the growth read?
**A.** 89.2% [100 µM] (inactive) and 49.5% [100 µM] (inactive)

**Q.** How did the growth turn out when `N#CC(=S)Nc1ccc(F)cc1` was run?
**A.** 33.9% [100 µM] (inactive) and 8.52% [100 µM] (active)

**Q.** With `CC(=O)C1=C(C)N2C(=NC3=C(CCc4ccccc43)C2c2cccc(Br)c2)S1` (centres undefined) as the compound, how does the growth read?
**A.** 112% [100 µM] (inactive) and 48.5% [100 µM] (inactive)

**Q.** Which growth does the source give for `Cc1ccc(/C=N/Nc2nncc3ccccc23)s1` here?
**A.** 105% [100 µM] (inactive) and 21.6% [100 µM] (inactive)

**Q.** How did the growth turn out when `Cc1ccc(NC2=N/C(=C/c3ccccc3)C(Cl)=N2)cc1` was run?
**A.** 82.6% [100 µM] (inactive) and -17.1% [100 µM] (active)

**Q.** `COC(=O)c1cc(C#N)[nH]c1-c1ccsc1` was tested. Which growth did it give?
**A.** 93.8% [100 µM] (inactive) and 19.4% [100 µM] (inactive)

**Q.** Which growth does the source give for `NC(N)=Nc1ccc(CC(N)C(=O)O)cc1` (centres undefined) here?
**A.** 107% [12.5 µM] (inactive) and 111% [12.5 µM] (inactive)

**Q.** `CC1=C2NCN(C)N=C2C(C#N)(C#N)C1(C#N)C#N` was tested. Which growth did it give?
**A.** -7.38% [100 µM] (active) and -90.4% [100 µM] (active)

**Q.** For `C=CC(COC(=O)C(C)(C)OC(C)=O)c1ccc(OC(=O)C(C)C)c(OC)c1` (centres undefined), which growth is on record?
**A.** -92.8% [100 µM] (active) and -93% [100 µM] (active)

**Q.** With `O=C1CC(c2ccccc2)NCCCCN2CC(CN1)C(C(O)c1ccccc1)C2=O` (centres undefined) as the compound, how does the growth read?
**A.** 97.8% [100 µM] (inactive) and 88.7% [100 µM] (inactive)

**Q.** With `CC1C2(C)OC(=N)C(C#N)(C(c3cccc([N+](=O)[O-])c3)O2)C1(C#N)C#N` (centres undefined) as the compound, how does the growth read?
**A.** 108% [100 µM] (inactive)

**Q.** Which growth does the source give for `COc1ccc2cc1Oc1ccc(cc1)CC1c3cc(OC)c(cc3CCN1C)Oc1c(OC)c(OC)cc3c1C(C2)N(C)CC3` (centres undefined) here?
**A.** -57.1% [75 µM] (active) and -97.5% [75 µM] (active)

**Q.** How did the growth turn out when `CCCCCCSC[C@H](OC(C)=O)[C@@H](OC(C)=O)[C@@H](OC(C)=O)[C@@H](COC(C)=O)OC(C)=O` was run?
**A.** 95.1% [100 µM] (inactive) and 101% [100 µM] (inactive)

**Q.** For `Clc1ccc(C2C3COc4ccccc4C3=NN2c2ccccc2)cc1` (centres undefined), which growth is on record?
**A.** 77% [100 µM] (inactive) and 31.3% [100 µM] (inactive)

**Q.** `Cc1ccc(OCC2OC(n3cnc4c(Cl)nc(Cl)nc43)CC2Oc2ccc(C)cc2)cc1` (centres undefined) was tested. Which growth did it give?
**A.** 72.8% [100 µM] (inactive) and -96.1% [100 µM] (active)

**Q.** `COC(=O)C(=O)C(C(=O)C(=O)Nc1ccccc1OC)c1nc2ccc([N+](=O)[O-])cc2[nH]c1=O` (centres undefined) was tested. Which growth did it give?
**A.** 121% [100 µM] (inactive) and 68% [100 µM] (inactive)

**Q.** For `Cc1ccc(F)cc1NC(=O)O/N=C(\Cl)C(C)C`, which growth is on record?
**A.** 65.6% [100 µM] (inactive) and 72.9% [100 µM] (inactive)

**Q.** `C/C(=C\COc1cc(O)c2c(c1)C(=O)c1cc(C)cc(O)c1C2=O)CCC1OC1(C)C` (centres undefined) was tested. Which growth did it give?
**A.** 42.6% [100 µM] (inactive) and 20.6% [100 µM] (inactive)

**Q.** For `CCCCCCCCCCCCC/C=C/[C@H]1[C@@H](C(=O)OC)N1S(=O)c1ccc(C)cc1` (some centres undefined), which growth is on record?
**A.** 107% [100 µM] (inactive) and 52.5% [100 µM] (inactive)

**Q.** `COc1cc([C@H]2OC[C@@H]3C(c4cc(OC)c5c(c4)OCO5)OC[C@H]23)cc(OC)c1OC` (some centres undefined) was tested. Which growth did it give?
**A.** 84.5% [100 µM] (inactive) and 28.7% [100 µM] (inactive)

**Q.** With `CCOC(=O)COc1cc(-c2ccccc2)nc2cc(F)ccc12` as the compound, how does the growth read?
**A.** 95.9% [100 µM] (inactive) and 90.1% [100 µM] (inactive)

**Q.** How did the growth turn out when `C[N+](C)(CCNC(=O)c1cccc2cc3ccccc3nc12)Cc1ccc([N+](=O)[O-])s1` was run?
**A.** 72% [25 µM] (inactive) and 30.2% [25 µM] (inactive)

**Q.** For `Cc1cc(S(=O)(=O)O)c(NC(=O)c2oc3cc(O)ccc3c(=O)c2C)cc1Cl`, which growth is on record?
**A.** 90.8% [100 µM] (inactive) and 91.7% [100 µM] (inactive)

**Q.** For `C[C@@H]1C[C@](O)([C@@H](C)Cl)C(=O)O[C@@H]2CCN3CC=C(COC(=O)[C@]1(C)O)[C@H]23`, which growth is on record?
**A.** 66.6% [100 µM] (inactive) and 88% [100 µM] (inactive)

**Q.** For `CC(=N\N=C\c1ccccn1)/C(C)=N/N=C/c1ccccn1`, which growth is on record?
**A.** 108% [100 µM] (inactive) and 118% [100 µM] (inactive)

**Q.** `C/C(O)=C/c1nc2sc(C)c(C)c2c(=O)s1` was tested. Which growth did it give?
**A.** 50.2% [100 µM] (inactive) and 46.7% [100 µM] (inactive)

**Q.** With `O=C1c2cccnc2-c2nccc3ccnc1c23` as the compound, how does the growth read?
**A.** -100% [100 µM] (active)

**Q.** Which growth does the source give for `CCOC(=O)C(=O)C(CCC(=O)c1ccc2ccccc2c1O)C(=O)OCC` (centres undefined) here?
**A.** 125% [100 µM] (inactive) and 106% [100 µM] (inactive)

**Q.** Which growth does the source give for `Clc1c(Cl)c(Cl)c2nn(C3CCCO3)nc2c1Cl` (centres undefined) here?
**A.** 24.5% [100 µM] (inactive) and -76.8% [100 µM] (active)

**Q.** For `CC1(C)Oc2ccc3c(=O)cc(-c4ccc(F)cc4)oc3c2C1C(=O)O` (centres undefined), which growth is on record?
**A.** 100% [100 µM] (inactive) and 99.3% [100 µM] (inactive)

**Q.** Which growth does the source give for `CC(C)C1OC(N)=C(C#N)C1(C#N)C#N` (centres undefined) here?
**A.** 62.1% [100 µM] (inactive) and 24.7% [100 µM] (inactive)

**Q.** How did the growth turn out when `COC(=O)C1CCC(=O)N1CN(C(C)=O)c1cccc(O)c1` (centres undefined) was run?
**A.** 77.3% [100 µM] (inactive) and 106% [100 µM] (inactive)

**Q.** With `Cc1coc2c1C(OC(=O)C(C)C)C1(C)C(C)CCC(O)C1C2=O` (centres undefined) as the compound, how does the growth read?
**A.** 87.9% [100 µM] (inactive) and 63.5% [100 µM] (inactive)

**Q.** `C=C1C2CCC3C4(C)CCCC(C)(C(=O)O)C4CCC3(C2)C1OC(=O)/C(C)=C/C` (centres undefined) was tested. Which growth did it give?
**A.** 27.3% [100 µM] (inactive) and 79.6% [100 µM] (inactive)

**Q.** Which growth does the source give for `COc1cc2c(cc1-c1coc3cc(O)ccc3c1=O)OCO2` here?
**A.** 81.2% [100 µM] (inactive) and 3.05% [100 µM] (active)

Reference: PubChem BioAssay (NCI)
